We go through 39 compounds from PubChem BioAssay (NCATS).

The structures appear in SMILES notation. Records with an inconclusive call do not appear. A number with no mark means an inactive call. The source made the active and inactive calls. Calls follow the shape of the dose curve; as a rule, active = well fitted cell-killing curve with a large enough effect; inconclusive = small, poorly fitted or top-dose-only effect, or effect the other way; inactive = no such curve, though single readings can be large or run the other way.
Potency is read from the fitted curve at half-maximal effect.

The nature of the assay: Viability qHTS for spleen associated tyrosine kinase inhibitor (SYKi) drug resistant MV4-11 cells (AID 1963824). Also: nearly all actives have a fitted effect of over 35% in size. To be noted: SYKi-resistant MV4-11 viability, CellTiter-Glo, 72 h; series mostly up to 45 µM. In outline:
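SYK inhibitor-resistant MV4-11 AML cells, 500 per well, added to predispensed compounds and incubated 72 hr at 37 C, 5% CO2. Viability measured by CellTiter-Glo luminescence after 10 min at room temperature.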
(In qHTS, concentration-response curves come from the screen itself.)
For `CCCC(Nc1nc(-c2ccc(NC(=O)NCC)c(OC)c2)ncc1C)c1cccnc1` (centres undefined), the Potency was 130 nM (active). The same measure, in the same setting: the result for `CC(C)=CCCC1(C)Oc2cc3c(c4c2C2C(O4)C(C)(O)CCC21)CN(C(CCC(=O)O)C(=O)O)C3=O` (centres undefined) reads “inactive”; that for `CCOC(=O)CCC(=O)O[C@H]1[C@H](O[C@@H]2[C@@H](C)[C@H](O[C@H]3C[C@@](C)(OC)[C@@H](O)[C@H](C)O3)[C@@H](C)C(=O)O[C@H](CC)[C@@](C)(O)[C@H](O)[C@@H](C)C(=O)[C@H](C)CC2(C)O)O[C@H](C)C[C@@H]1N(C)C` (some centres undefined), “inactive”. On the same count and under the same terms, then `OCC1OC(Oc2cc(O)cc(/C=C/c3ccc(OC4OC(CO)C(O)C(O)C4O)cc3O)c2)C(O)C(O)C1O` (centres undefined), with “inactive”; and `O=C1OCc2cc3cccc(O[C@@H]4O[C@H](CO)[C@@H](O)[C@H](O)[C@H]4O)c3c(O)c21`, with “inactive”. On the same count and under the same terms, the result for `C=C(CCO[C@@H]1O[C@H](CO)[C@@H](O)[C@H](O)[C@H]1O)C(=O)O` reads “inactive”.

As for `COc1cc(O)cc(C)c1C(=O)O[C@@H]1[C@H](O)[C@@H](CO)O[C@H]1n1ccc(=O)[nH]c1=O`, the Potency was 2000 nM (active). Same read-out and setting: then `CCC(=O)c1cc(-c2ccc(Cl)cc2)n(-c2ccc(S(N)(=O)=O)cc2)c1C`, with 16400 nM (active).

Consider `O=C(OC[C@H]1O[C@@H](Oc2ccccc2COC(=O)C2(O)C=CCCC2O)[C@H](O)[C@@H](O)[C@@H]1O)c1ccccc1` (some centres undefined), for which the Potency result was “inactive”. `CCc1c(Cl)c(O)c(Cl)c(O)c1C(=O)O[C@H]1[C@H](O)[C@H](OC)[C@H](OC/C2=C\C=C\C[C@H](O)/C(C)=C\[C@H](CC)[C@@H](O[C@@H]3OC(C)(C)[C@@H](OC(=O)C(C)C)[C@H](O)[C@@H]3O)/C(C)=C/C(C)=C/C[C@@H]([C@@H](C)O)OC2=O)O[C@@H]1C`: the Potency was 3990 nM (active). Turning to `Cc1c(C(=O)NCCCO)cnn1-c1nc(-c2cccc(C(F)(F)F)c2)cs1`, the Potency is 14600 nM (active). Same read-out and setting: then `COc1cc(/C=C/C(=O)O[C@@H]2O[C@H](CO)[C@@H](O)[C@H](O)[C@H]2O)ccc1O`, with “inactive”; and `CCC(NC(=O)CC(NC(=O)C(CO)NC(=O)C(CC)NC(=O)c1ccc[nH]1)c1ccccc1)C(=O)O` (centres undefined), with “inactive”.

As to `CN1CCN(C2Cc3ccccc3Sc3ccc(Cl)cc32)CC1` (centres undefined), the Potency is 3350 nM (active). Regarding `C[C@@H]1O[C@@H](OC2C(O[C@H]3[C@H](O[C@H]4CC[C@@]5(C)C(CC[C@]6(C)C5CC=C5C7CC(C)(C)CC(O)[C@]7(C)CC[C@]56C)C4(C)C)O[C@H](C(=O)O)[C@@H](O)[C@@H]3O)OC(CO)C(O)C2O)[C@H](O)[C@H](O)[C@H]1O` (some centres undefined), the viability, % of control was 97.3% [at 9.25 µM]. As to `CCOC(=O)c1ccc(N(C)c2csc(-c3ccccc3)n2)cc1`, the Potency entry is “inactive”. Turning to `Cc1cc(-c2nncc3c(C(C)(C)C)c(OCc4ncnn4C)nn23)no1`, the Potency result is “inactive”.

In the case of `O=C(O[C@H]1[C@@H]2C[C@@H]3OC[C@](O)([C@@H]1Cl)[C@H]2C(O[C@@H]1O[C@H](CO)[C@@H](O)[C@H](O)[C@H]1O)O3)c1ccc(O)c(O)c1` (some centres undefined), the Potency entry was “inactive”. As to `CC(=O)N[C@H]1[C@H](O[C@H]2CC[C@@]3(C)C(CC[C@]4(C)C3CC=C3[C@@H]5CC(C)(C)CC[C@]5(C(=O)OC5OCC(O)C(O)C5O)CC[C@]34C)C2(C)C)O[C@H](COC2OC(C)C(O)C(OC3OC(C)C(O)C(O)C3O)C2O)[C@@H](O)[C@@H]1O` (some centres undefined), the viability, % of control was 87% [at 9.25 µM]. In the case of `Oc1cccc(Nc2ccnc3[nH]c4ccccc4c23)c1`, the Potency was 2310 nM (active).

On to `Cc1c(Cl)cccc1S(=O)(=O)Nc1nc(NCCc2ccccc2)nc2c1CN(Cc1ccccc1)CC2`, for which the Potency was 13000 nM (active). Still for that read-out and setting: then `CC(=O)NCCNc1cc(Cl)nn2c(-c3cccc(S(=O)(=O)N(C)C)c3)c(C)nc12`, with 1640 nM (active). Consider `C[C@@H]1O[C@@H](O[C@H]2[C@H](O)[C@@H](O)[C@H](OC(=O)[C@]34CCC(C)(C)C[C@H]3C3=CCC5[C@@]6(C)CC[C@H](O[C@@H]7O[C@H](C(=O)O)[C@@H](O)[C@H](O)[C@H]7O)C(C)(C)C6CC[C@@]5(C)[C@]3(C)CC4)O[C@@H]2CO)[C@H](O)[C@H](O)[C@H]1O` (some centres undefined), for which the viability, % of control is 75.6% [at 9.25 µM]. In the case of `CN(c1ccccc1CNc1nc(Nc2ccc3c(c2)CC(=O)N3)ncc1C(F)(F)F)S(C)(=O)=O`, the Potency is 326 nM (active). Turning to `CN(CCO)C1CCN(c2ccc(Nc3ncc4c5ccnc(F)c5n(C5CCCC5)c4n3)nc2)CC1`, the Potency is 64.5 nM (active).

Consider `COc1cc2c(cc1O)CC[C@@H]1[C@@H]2CC[C@]2(C)[C@@H](O)CC[C@@H]12`, for which the Potency was 934 nM (active). As for `CC(=O)c1c(OCCN2CCCCC2)c(OCCC(C)c2ccc(F)cc2)c2oc(C)nc2c1C` (centres undefined), the Potency was 7310 nM (active). The same measure, in the same setting: the result for `CC[C@@H]1C(=O)O[C@]23C=C[C@@H]4C(C(=O)OC)=CO[C@H](O[C@@H]12)[C@@H]43` reads 5170 nM (active); that for `O=C(O)CCc1cc2ccoc2cc1O[C@@H]1O[C@H](CO)[C@@H](O)[C@H](O)[C@H]1O`, “inactive”. Still for that read-out and setting: the result for `CC(=O)O[C@@](C)(C(=O)/C=C/C(C)(C)O)[C@H]1[C@H](O)C[C@@]2(C)[C@@H]3CC=C4[C@@H](C=C(O)C(=O)C4(C)C)[C@]3(C)C(=O)C[C@]12C` reads 252 nM (active); that for `COc1cc(C(=O)O)ccc1OC1OC(CO)C(O)C(O)C1O` (centres undefined), “inactive”; that for `C/C(=N\N=C(N)N)c1ccc(NC(=O)Nc2ccc(/C(C)=N/N=C(N)N)cc2)cc1`, 731 nM (active). Consider `CC1OC(OC2C(O)C(C(=O)O)OC(OC3CCC4(C)C(CCC5(C)C4C=CC4=C6CC(C)(C)CC(O)C6(C)CCC45C)C3(C)C)C2OC2OCC(O)C(O)C2O)C(O)C(O)C1O` (centres undefined), for which the viability, % of control is 97.4% [at 9.25 µM]. As to `O=C(CC1CC(c2ccc(F)cc2F)=NO1)N1CCOCC1` (centres undefined), the Potency result was “inactive”. Same read-out and setting: the result for `O=C1C=CC2OC(c3ccccc3)C(O)C2O1` (centres undefined) reads 4110 nM (active). The same measure, in the same setting: the result for `CCC(C)C(N)C(=O)NCCN1CCOCC1` (centres undefined) reads “inactive”; that for `O=C(CCCCCCC(=O)Nc1ccc(C2OC(CSc3nc(-c4ccccc4)c(-c4ccccc4)o3)CC(c3ccc(CO)cc3)O2)cc1)NO` (centres undefined), 9200 nM (active). Same read-out and setting: the result for `C=C1C(=O)O[C@H]2C3=C(C)CCC[C@]3(C)C(=O)C[C@@H]12` reads 920 nM (active); that for `CCOc1ccc(Cc2nc(-c3c(C)nc4ccccn34)cs2)cc1`, 18.4 nM (active).
